In PubChem BioAssay (Tox21):
Inconclusive results are not listed. Activity calls are given as the source filed them. Unless noted, calls follow the shape of the dose curve; as a rule, active = well fitted curve in the direction sought with a large enough effect in the repeat runs; inconclusive = weak or mixed curves; inactive = no such curve, though single readings can be large; an effect the other way counts as inactive or inconclusive.

Tests used:
[1] = qHTS assay to identify small molecule HDAC inhibitors - cell viability counter screen (AID 1259365); also: series mostly up to about 92 µM; nearly all actives have a fitted effect of over 50% in size
Summary of the method: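 Luminescence from CellTiter-Glo, developed 30min at room temperature, reports viability of wild-type HCT-116 cells treated 2hr with compounds at 37 C and 5% CO2 after overnight plating.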

[2] = qHTS assay to identify small molecule agonists of the sonic hedgehog signaling (Shh) pathway - cell viability counter screen (AID 1259366); also: nearly all actives have a fitted effect of over 50% in size
Summary of the method: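 Cytotoxicity counter screen run in the same wells as the Shh reporter assay. NIH/3T3 cells carrying a Gli1 response element–driven luciferase were treated with DMSO-dissolved compounds for 24hr, and live-cell protease activity was measured with CellTiter-Fluor.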

[3] = qHTS assay to identify small molecule antagonists of the sonic hedgehog signaling (Shh) pathway - cell viability counter screen (AID 1259367); also: nearly all actives have a fitted effect of over 55% in size
Summary of the method: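 Using CellTiter-Fluor, viability of Gli1-Luc reporter 3T3 cells is read by fluorescence in the wells used for the Shh luciferase assay. Treatment lasts 23 hr with conditioned medium, then reagent 1 hr at 37C.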

[4] = qHTS assay to identify small molecule antagonists of the sonic hedgehog signaling (Shh) pathway (AID 1259369; calls by dose curve; also: nearly all actives have a fitted effect of over 45% in size)
Summary of the method: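 3T3Gli1-Luc, conditioned-medium-stimulated, 24hr cpd, 37C/5% CO2; Gli1-driven firefly Luc luminescence after 30min RT with luciferase reagent. Cells plated 4hr before cpd.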

[5] = target: Estrogen receptor beta (Homo sapiens) (UniProt Q92731); test: qHTS assay to identify small molecule antagonists of the estrogen receptor beta (ER-beta) signaling pathway (AID 1259378; active = well fitted inhibition curve with a large enough effect in the signal ratio in the repeat runs, not every such curve was filed as active; the % refers to the signal ratio)
Sequence of Estrogen receptor beta (Homo sapiens) (Q92731 whole entry, looked up): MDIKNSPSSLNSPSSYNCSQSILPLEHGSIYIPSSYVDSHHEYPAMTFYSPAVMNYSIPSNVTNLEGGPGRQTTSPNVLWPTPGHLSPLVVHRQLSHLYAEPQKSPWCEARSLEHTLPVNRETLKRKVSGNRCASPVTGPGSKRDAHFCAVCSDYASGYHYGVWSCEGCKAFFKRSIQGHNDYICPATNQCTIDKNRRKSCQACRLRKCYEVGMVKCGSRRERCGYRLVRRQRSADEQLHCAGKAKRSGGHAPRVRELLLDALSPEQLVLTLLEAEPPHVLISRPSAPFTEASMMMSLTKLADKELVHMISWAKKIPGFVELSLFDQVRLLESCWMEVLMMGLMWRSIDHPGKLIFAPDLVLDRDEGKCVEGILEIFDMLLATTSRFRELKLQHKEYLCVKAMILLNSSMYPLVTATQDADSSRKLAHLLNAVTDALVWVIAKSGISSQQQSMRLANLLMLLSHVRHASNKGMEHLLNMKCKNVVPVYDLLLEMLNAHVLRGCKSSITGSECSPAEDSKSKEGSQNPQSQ
Summary of the method: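 Antagonist mode: compounds added to beta-lactamase reporter HEK293T ER-beta-UAS cells stimulated with E2 (1nM final), 16 hr at 37C. LiveBLAzer B/G FRET substrate, 2 hours room temperature, fluorescence read-out.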

[6] = qHTS assay to identify small molecule agonists of the androgen receptor (AR) signaling pathway in the presence of an antagonist - cell viability counter screen (AID 1259379);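 also: MDA-kb2 human breast cancer cells carrying an MMTV luciferase reporter; series mostly up to about 92 µM; nearly all actives have a fitted effect of over 25% in size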
Summary of the method: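 Cells: MDA-kb2 (MMTV-luc, AR and GR elements), 3,000/well, 5 hr settle. Added: nilutamide 3.0uM final, then compounds (15 conc.). Incubation: 16 hr, 37C, no CO2. Read-out: CellTiter-Fluor, 1 hr, fluorescence.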

[7] = qHTS assay to identify small molecule agonists of the estrogen receptor beta (ER-beta) signaling pathway - cell viability counter screen (AID 1259380); also: nearly all actives have a fitted effect of over 30% in size
Summary of the method: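 HEK293T ER-beta-UAS-bla; 2% CS-FBS; 6 hr pre-plate, 16 hr cpd at 37C/5% CO2; LiveBLAzer read first, then CellTiter-Glo 30 min RT, luminescence.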

[8] = target: Estrogen receptor beta (Homo sapiens) (UniProt Q92731); test: qHTS assay to identify small molecule agonists of the estrogen receptor beta (ER-beta) signaling pathway (AID 1259377; active = well fitted activation curve with a large enough effect in the signal ratio in the repeat runs, not every such curve was filed as active; the % refers to the signal ratio)
Summary of the method: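 HEK293T ER-beta-UAS-bla; 2% charcoal-stripped FBS; cells pre-incubated 6 hr, compound 16 hr, 37C/5% CO2; LiveBLAzer B/G FRET substrate 2 h RT; fluorescence intensity read.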

[9] = target: Androgen receptor (Homo sapiens) (UniProt P10275); test: qHTS assay to identify small molecule agonists of the androgen receptor (AR) signaling pathway in the presence of an antagonist (AID 1259381; calls by dose curve; also: nearly all actives have a fitted effect of over 15% in size)
Sequence of Androgen receptor (Homo sapiens) (P10275 whole entry, looked up): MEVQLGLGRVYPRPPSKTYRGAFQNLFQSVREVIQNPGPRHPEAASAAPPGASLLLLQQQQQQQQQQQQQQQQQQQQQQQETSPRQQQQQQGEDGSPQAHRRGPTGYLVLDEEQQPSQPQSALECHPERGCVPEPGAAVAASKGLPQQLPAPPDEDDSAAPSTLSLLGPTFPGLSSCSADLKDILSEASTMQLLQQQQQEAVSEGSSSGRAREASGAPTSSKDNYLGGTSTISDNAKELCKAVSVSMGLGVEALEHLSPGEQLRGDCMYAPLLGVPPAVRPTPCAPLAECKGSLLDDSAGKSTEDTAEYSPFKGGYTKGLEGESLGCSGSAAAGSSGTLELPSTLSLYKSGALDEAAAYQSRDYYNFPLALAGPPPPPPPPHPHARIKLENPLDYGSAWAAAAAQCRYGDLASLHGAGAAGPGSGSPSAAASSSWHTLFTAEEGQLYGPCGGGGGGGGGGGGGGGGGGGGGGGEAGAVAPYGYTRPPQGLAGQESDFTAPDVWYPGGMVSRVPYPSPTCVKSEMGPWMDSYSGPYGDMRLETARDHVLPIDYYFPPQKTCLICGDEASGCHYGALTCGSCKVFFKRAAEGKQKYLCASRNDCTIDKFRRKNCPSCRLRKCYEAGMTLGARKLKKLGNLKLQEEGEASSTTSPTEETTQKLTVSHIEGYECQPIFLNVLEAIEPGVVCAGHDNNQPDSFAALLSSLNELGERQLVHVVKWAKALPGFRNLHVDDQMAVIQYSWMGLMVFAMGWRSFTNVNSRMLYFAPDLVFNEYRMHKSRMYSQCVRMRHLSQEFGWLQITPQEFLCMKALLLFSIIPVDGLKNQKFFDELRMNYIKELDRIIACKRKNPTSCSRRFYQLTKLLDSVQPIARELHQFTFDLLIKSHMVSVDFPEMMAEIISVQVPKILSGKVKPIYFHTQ
Summary of the method: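 MDA-kb2 cells, 3,000/well, rested 5hr at 37C/0% CO2 → nilutamide 3.0uM final or buffer → compounds, 15 conc. → 16hr at 37C → ONE-Glo, 30min RT → luminescence.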

[10] = qHTS assay to identify small molecule agonists of the sonic hedgehog signaling (Shh) pathway (AID 1259368; calls by dose curve;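 also: NIH/3T3-derived 3T3Gli1-Luc cells carrying a stable Gli1-driven firefly luciferase reporter; series mostly up to about 92 µM; nearly all actives have a fitted effect of over 15% in size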)
Summary of the method: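 3T3Gli1-Luc (NIH/3T3 clone, stable Gli1-Luc); 4 hr pre-incubation, then cpd in DMSO 24 hr, 37 C/5% CO2; luciferase reagent 30 min RT; luminescence.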
% is scaled to controls: 0 for no effect and ±100 for the full control effect.

NC(=O)NC(=O)Cc1ccccc1
inactive: outcome [1] | Potency [2] | Potency [3] | Potency [4] | outcome [5] | Potency [6] | outcome [7]

C[C@H](CCC(=O)O)[C@H]1CC[C@H]2[C@@H]3[C@H](O)C[C@@H]4C[C@H](O)CC[C@]4(C)[C@H]3C[C@H](O)[C@]12C
inactive: outcome [1] | Potency [2] | Potency [3] | Potency [4] | Potency [6] | outcome [7]

Cc1cccc(NC(=S)N(C)C)c1
inactive: outcome [1] | Potency [2] | Potency [3] | Potency [4] | Potency [8] | Potency [6]

Cc1cc(O)c2c(c1)C(=O)c1cccc(O)c1C2=O
inactive: outcome [1] | Potency [2] | Potency [4] | Potency [8] | outcome [5] | Potency [6] | outcome [7]

O=C(Nc1cccc(C2=NCCN2)c1)Nc1cccc(C2=NCCN2)c1
inactive: activity change, negative = cytotoxicity [1] 1.17% [at 19 µM] | viability change, negative = cytotoxic [2] 8.12% [at 19 µM] | viability change, negative = cytotoxic [3] 0.404% [at 19 µM] | activity change, negative = inhibition [4] 17.1% [at 19 µM] | activity change, negative = cytotoxicity [6] 1.81% [at 19 µM] | activity change, negative = cytotoxicity [7] 2.07% [at 19 µM]

CCCCCCCCCCC
inactive: outcome [1] | Potency [2] | Potency [3] | Potency [4] | Potency [8] | outcome [5] | Potency [6] | outcome [9]

CC(C)(c1ccc(Oc2ccc3c(c2)C(=O)OC3=O)cc1)c1ccc(Oc2ccc3c(c2)C(=O)OC3=O)cc1
inactive: outcome [1] | Potency [2] | Potency [3] | Potency [8] | outcome [5] | Potency [6] | outcome [7]

C=CC(C)(O)CC/C=C(\C)CC (centres undefined)
inactive: outcome [1] | Potency [2] | Potency [3] | Potency [4] | Potency [8] | outcome [5] | Potency [6] | outcome [7]

CCCCOC(=O)C(C)OC(=O)CCC (centres undefined)
inactive: outcome [1] | Potency [3] | outcome [10] | Potency [4] | Potency [8] | outcome [5] | Potency [6] | outcome [7]

CNCc1ccccc1
inactive: outcome [1] | Potency [2] | Potency [3] | Potency [4] | Potency [6]

CCC1Nc2cc(Cl)c(S(N)(=O)=O)cc2S(=O)(=O)N1 (centres undefined)
inactive: outcome [1] | Potency [2] | Potency [3] | Potency [8] | outcome [5] | Potency [6]

BrC/C=C/CBr
inactive: activity change, negative = cytotoxicity [1] 2.41% [at 19 µM] | viability change, negative = cytotoxic [2] 0.645% [at 19 µM] | viability change, negative = cytotoxic [3] -1.72% [at 19 µM] | activity change, negative = inhibition [4] -14% [at 19 µM] | activity, negative = inhibition [5] 8.47% [at 19 µM] | activity change, negative = cytotoxicity [6] 0.671% [at 19 µM] | activity change, negative = cytotoxicity [7] 4.89% [at 19 µM]

CC(=O)Nc1ncc([N+](=O)[O-])s1
inactive: outcome [1] | Potency [2] | Potency [3] | Potency [6] | outcome [7]

O=C(O)CCNC(=O)c1ccccc1
inactive: outcome [1] | Potency [2] | Potency [3] | Potency [4] | Potency [6] | outcome [7]

C=CCOCC(CO)(COCC=C)COCC=C
inactive: outcome [1] | Potency [3] | outcome [10] | Potency [4] | Potency [8] | outcome [5] | Potency [6] | outcome [7]

Cc1nc2ccccc2c(=O)o1
inactive: outcome [1] | Potency [3] | outcome [10] | Potency [4] | Potency [8] | outcome [5] | Potency [6] | outcome [7]

C=CCOC(=O)c1ccc(C(=O)OCC=C)c(C(=O)OCC=C)c1
inactive: outcome [1] | Potency [3] | outcome [10] | Potency [4] | Potency [8] | outcome [5] | Potency [6] | outcome [7]

CCCCCCCCCCCCC
inactive: outcome [1] | Potency [3] | Potency [4] | Potency [6]

O=C(/C=C/c1ccccc1)NCCO
inactive: outcome [1] | Potency [3] | Potency [4] | outcome [5] | Potency [6]

CC(C)CCCC(C)CC=O (centres undefined)
inactive: outcome [1] | Potency [3] | Potency [4] | Potency [8] | outcome [5] | Potency [6] | outcome [7]

C1=CCC(c2ccccc2)CC1 (centres undefined)
inactive: outcome [1] | Potency [3] | outcome [10] | Potency [4] | Potency [8] | outcome [5] | Potency [6] | outcome [7]

Cc1nc([N+](=O)[O-])cn1-c1ccc([N+](=O)[O-])cc1
inactive: outcome [1] | Potency [3] | outcome [10] | Potency [4] | Potency [6] | outcome [7]

CN(C)CCCNCCC#N
inactive: outcome [1] | Potency [3] | outcome [10] | Potency [4] | outcome [5] | Potency [6]

Cc1ccc(C(=O)C(=O)O)cc1C
inactive: outcome [1] | Potency [3] | outcome [10] | Potency [4] | Potency [6] | outcome [7]

CC(C)SCc1ccco1
inactive: outcome [1] | Potency [3] | Potency [4] | Potency [8] | outcome [5] | Potency [6] | outcome [7]

O=C(O)/C=C/c1ccccc1
inactive: outcome [1] | Potency [3] | Potency [4] | Potency [6] | outcome [7]

C=CCCCCCCCCCCC
inactive: activity change, negative = cytotoxicity [1] 4.34% [at 8.39 µM] | viability change, negative = cytotoxic [3] 2.53% [at 8.39 µM] | activity change [10] 0.0597% [at 8.39 µM] | activity change, negative = inhibition [4] -3.37% [at 8.39 µM] | activity change, negative = cytotoxicity [6] 0.376% [at 8.39 µM] | activity change, negative = cytotoxicity [7] -6.43% [at 8.39 µM] | activation [9] 2.68% [at 8.39 µM]

CCCOC(=O)CCCCC(=O)OCCC
inactive: outcome [1] | Potency [3] | Potency [4] | Potency [8] | outcome [5] | Potency [6] | outcome [7]
